Measured values from the supplement of paper PMC7156485.

The compounds below were run on HCC1569 (assay: cell number relative to DMSO (% of DMSO); higher = more cells (less growth inhibition / toxicity)). Conditions: concentration: 10 µM; 24 h.
Method in brief: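 After 24 h at 37 °C with compounds at 10 µM, in triplicate, HCC1569 and TDF cells were fixed with 3.7% formaldehyde. Immunostaining used a rabbit anti-H1.0 antibody and an AlexaFluor 647 secondary, with DAPI, and six fields per well were imaged at ×10. H1.0 nuclear intensity or cell number is presented as percent of the plate control, from the median of replicates, with HCC1569 values smoothed for positional effects.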
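Note: TDF denotes transformed human dermal fibroblasts of mesenchymal origin.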

Compound | cell number
COc1ccc2c(c1)=NC1=C(C)NCCC=21 [Harmaline] | 99.3
COc1ccc2c(c1)C13CCCCC1C(C2)N(C)CC3 (stereo not drawn) [Dextromethorphan] | 103
C=CCN1CCC23c4c5ccc(O)c4OC2C(=NNC(=O)c2ccccc2)CCC3(O)C1C5 (stereo not drawn) [Naloxone benzoylhydrazone] | 99.7
CN1C2CCC1CC(OC(c1ccccc1)c1ccccc1N)C2 (stereo not drawn) [Aminobenztropine] | 103
CC1OC(=O)C(C(C)C)NC(=O)C(C(C)C)OC(=O)C(C(C)C)NC(=O)C(C)OC(=O)C(C(C)C)NC(=O)C(C(C)C)OC(=O)C(C(C)C)NC(=O)C(C)OC(=O)C(C(C)C)NC(=O)C(C(C)C)OC(=O)C(C(C)C)NC1=O (stereo not drawn) [Valinomycin] | 65
CCCN(CCC)C(=O)Cc1c(-c2ccc(Cl)cc2)nc2c(Cl)cc(Cl)cn12 | 103
C[N+](C)(C)CC#CCOC(=O)Nc1cccc(Cl)c1.[Cl-] | 103
[Cl-].c1ccc2c(c1)[I+]c1ccccc1-2 [Diphenyleneiodonium chloride] | 61.4
Br.CN1C2CC(OC(=O)C(CO)c3ccccc3)CC1C(O)C2 (stereo not drawn) [Anisodamine] | 104
CC=C(C)C(=O)OC1C(C)=C2C(C1OC(=O)CCCCCCC)C(C)(OC(C)=O)CC(OC(=O)CCC)C1(O)C2OC(=O)C1(C)O (stereo not drawn) [Thapsigargin] | 62.4
CCC1CN2CCc3cc(OC)c(OC)cc3C2CC1CC1NCCc2cc(OC)c(OC)cc21.Cl.Cl (stereo not drawn) [Emetine dihydrochloride hydrate] | 57.5
O=C1NC(=O)c2c1c1c3ccccc3[nH]c1c1[nH]c3ccccc3c21 | 98.8
O=C1CCCN1CC#CCN1CCCC1 [Oxotremorine] | 101
CN1C2CC(=O)CC1C(O)C2 (stereo not drawn) [6-Hydroxytropinone] | 103
COC1=C(OC)C(=O)C(=C2C(C)=C(C(=O)O)NC(c3ccc4c(n3)C(=O)C(N)=C(OC)C4=O)=C2N)C=C1 [Streptonigrin] | 41.2
Cl.Cl.c1ccc(CCCN2CCN(CCOC(c3ccccc3)c3ccccc3)CC2)cc1 | 98.6
CCCN(CCC)C1CCc2ccc(O)cc2C1 (racemic) | 102

Compound | cell number
CC1=C(O)C(=O)C2OC2C1=O (single isomer, unassigned; (-)) | 80
O=C(NCCN1CCC2(CC1)C(=O)NCN2c1cccc(F)c1)c1ccc(F)c(F)c1 | 92.7
CCN(CC)C(=O)NC1CC2c3cccc4[nH]cc(c34)CC2N(C)C1 (stereo not drawn) [R(+)-Terguride] | 101
COc1ccc2c(c1OC)C(=O)OC2C1c2cc3c(cc2CCN1C)OCO3 (stereo not drawn) | 107
CC(=O)OC1C(=O)C2(C)C(O)CC3OCC3(OC(C)=O)C2C(OC(=O)c2ccccc2)C2(O)CC(O)C(C)=C1C2(C)C (stereo not drawn) [Baccatin III] | 105
Cl.NCCc1c[nH]c2ccccc12 [Tryptamine hydrochloride] | 99.1
Cl.Clc1ccc(N2CCN(Cc3c[nH]c4ncccc34)CC2)cc1 [L-745,870 hydrochloride] | 99.5
CC(C)C1(NC(=O)C2CC3c4cccc5[nH]cc(c45)CC3N(C)C2)OC2(O)C3CCCN3C(=O)C(Cc3ccccc3)N2C1=O (stereo not drawn) [Dihydroergocristine] | 104
CS(=N)(=O)CCC(N)C(=O)O [L-Methionine sulfoximine] | 103
CCCN1CCCC(c2cccc(O)c2)C1.Cl (stereo not drawn) [S(-)-3PPP hydrochloride] | 99.1
Cl.NN=C(N)N [Aminoguanidine hydrochloride] | 105
CC1=C(O)C(=O)C=C2C1=CC=C1C2(C)CCC2(C)C3CC(C)(C(=O)O)CCC3(C)CCC12C (stereo not drawn) [Celastrol] | 38
CS(=O)(=O)O.O.Oc1ccc2c3c1OC1c4oc5ccccc5c4CC4(O)C(C2)N(CC2CC2)CCC314 (stereo not drawn) [Naltriben methanesulfonate hydrate] | 98.9
CCCCCC=CCC=CCCCCCCCC(=O)NCCO [Anandamide (18:2,n-6)] | 100
Cl.Oc1ccc2c3c1OC1C(O)CCC4(O)C(C2)N(CC2CCC2)CCC314 (stereo not drawn) [Nalbuphine hydrochloride] | 105
CC(=O)NC1CN2CCC(O)C2C(O)C1O (stereo not drawn) [6-Acetamido-6-deoxy-castanospermine] | 103
